Rows were chosen to be rich in hits. Some 3.3% of all compounds tested hit in one or more screens of this group.
esBAF inh: Bmi1 luciferase reporter increase in mESCs, primary screen, esBAF inhibitor project, mouse ES cells, Bmi1 luciferase knock-in, single point; 24 h; 100% = twice the neutral-well signal; reporter increase, % at 12.5 µM; 350,000 tested, 2% active; in the data active = activation above about 40%; inconclusive = no clear call, values can overlap the other calls;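 also: 0% = median of the plate's neutral control wells and 100% = double that signal; a rise in the Bmi1 reporter signal indicates esBAF inhibition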
FXN GAA850 act: FXN promoter activators, primary screen, cell-based, luciferase luminescence, HEK293 lucGAA850; HEK293 lucGAA850 FXN promoter luciferase reporter, 24 h; percent of 10 µM SAHA response; activation, % at 6 µM; 360,000 tested, 0.56% active; AID 540364, 2011;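 active = activation above the average of all compounds screened plus 3 SD, cutoff fixed separately per campaign, cut at about 7.5% in these data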;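 also: 0% = DMSO wells and 100% = 10 µM SAHA wells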
Wnt bcat act: Wnt/beta-catenin pathway activators, primary screen, cell-based, plate reader, single point; Wnt/beta-catenin reporter cell assay, activator; activation, % at 9.35 µM; 300,000 tested, 1.2% active; in the data active = activation above about 30%, passing the limit was not always enough; inconclusive = no clear call, values can overlap the other calls;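 also: 0% = neutral control wells and 100% = positive control wells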
Statin myotox sup: suppressors of statin myotoxicity in C2C12 myotubes, primary screen, cell-based, single point, plate reader; C2C12 myotubes + simvastatin, ATP luminescence, 48 h; scaled: DMSO 0, geranylgeraniol control 100; rescue of ATP level, % at 7.49 µM; 330,000 tested, 0.78% active;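 active = mean ATP rescue above about 67%, or every replicate alone reaching that limit, limit read from the data, passing the limit was not always enough; inconclusive = no clear call, values can overlap the other calls; inactive = mean under the limit and some replicate under it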;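 also: myotubes were challenged with 10 µM simvastatin during compound exposure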
MITF TRPM1 HTS: activators of MITF-driven TRPM1 promoter reporter, primary screen, cell-based, SK-MEL-5, luciferase, single point; SK-MEL-5 TRPM1-promoter luciferase, 24 h; % of positive control, neutral wells = 0; activation, % at 12.5 µM; 300,000 tested, 0.75% active; AID 588334, 2011;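 active = mean activation of at least 80% with every replicate also reaching 80%; inconclusive = mean reaches 80% but some replicate falls short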;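 also: 0% = neutral control wells and 100% = parthenolide positive control wells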
Active calls of the source: *; u = inconclusive; x = no result given; ! = a repeat was not active.

SMILES | esBAF inh | FXN GAA850 act | Wnt bcat act | Statin myotox sup | MITF TRPM1 HTS
O=C(COc1ccc2ccccc2c1)N1CCN(c2ccccc2)CC1 | -4.8 | 2.5 | -1.0 | 4.3 | -11.0
Cc1ccccc1NC(=O)c1sc2nc(N3CCOCC3)c3c(c2c1N)CCCC3 | 53.8* | 3.3 | 2.8 | 2.6 | 51.3
CN(C)c1ccc(C#Cc2ccc3cc(CCCO)oc(=O)c3c2)cc1 | 57.2* | 5.4 | u | -24.0 | 93.3*
COc1ccc(C(=O)/C=C/c2cn(CN3CCN(C)CC3)c3ccccc23)cc1 | 51.4* | 2.4 | x | 26.1 | 95.0*
CC1(C(=O)OCC(=O)c2c[nH]c3ccccc23)CC1(Cl)Cl (stereo not given) | 46.1* | 4.7 | x | -31.7 | 96.1*
CC(=O)Nc1cccc(N/C=C(\C=O)c2nc3ccccc3o2)c1 | 58.1* | 2.7 | 27.4 | -7.7 | 1.4
O=C(COc1ccc2cc(Br)ccc2c1)N1CCOCC1 | 48.4* | 0.5 | 28.0 | -6.9 | x
CC(/C=C/c1ccccc1)=N/O | 27.2 | -0.2 | x | -4.3 | 15.9
Cc1ccccc1C(=O)c1cccn1CC(=O)NCc1ccc(Cl)cc1 | 15.8 | 0.4 | -1.3 | 16.8 | -1.5
COc1ccc(OC(=O)c2cnn(-c3ccccc3)c2C)cc1 | 66.9* | 1.0 | x | 1.5 | 63.1
CN(C)C(=O)[C@@H]1N[C@@H]2c3ccc(-c4ccc(F)cc4)c(=O)n3C[C@@H]2[C@H]1CO | -0.5 | x | x | 13.6 | x
Cc1ccc(C(=O)c2ccccc2C(=O)OCC(=O)NCCc2ccc(Cl)cc2Cl)cc1 | x | 3.3 | x | x | 0.9
CCNC(=O)C[C@@H]1CC[C@H]2[C@H](COc3ccc(NC(=O)c4ccccc4Cl)cc3C(=O)N2C)O1 | 5.1 | x | x | 2.9 | x
Cc1cccc(NC(=O)NC(=O)c2ccccc2)n1 | x | 3.0 | 37.1* | x | 43.0
CC(SC1=NCCS1)C(=O)Nc1nnc(-c2ccc(Cl)cc2)s1 (stereo not given) | 43.0* | 1.2 | 5.5 | -2.3 | 45.8
O=C(CN1CCN(c2ccccn2)CC1)Nc1ccc(F)cc1 | 2.6 | 1.0 | -0.8 | 115.7* | 6.3
Cc1nnc(NC(=O)c2ccc(-c3ccc(Cl)cc3)o2)s1 | 15.8 | -0.6 | -1.8 | -4.9 | 11.0
C(=C\c1ccccc1)/C=N/Nc1nc2ccccc2[nH]1 | x | 4.5 | 90.4* | x | 25.8
O=C(C[C@H]1CC[C@@H]2[C@H](COC[C@@H](O)CN2S(=O)(=O)c2ccccc2)O1)NCc1ccc2c(c1)OCO2 | 1.4 | x | x | -3.4 | x
CCOC(=O)C1=C(C(C)=O)C(c2cccnc2)C(C#N)=C(N)O1 (stereo not given) | 2.9 | 1.3 | x | 118.3* | -2.7
C[C@@H]1CN([C@@H](C)CO)C(=O)c2cc(C#CC3(O)CCCC3)cnc2O[C@@H]1CN(C)C(=O)C1CC1 | x | x | x | -5.4 | x
O=C(O)C[C@@H]1C[C@H]2c3cc(NS(=O)(=O)c4ccccc4)ccc3O[C@H]2[C@H](CO)O1 | 0.1 | x | x | -3.2 | x
CO[C@H]1CN(C)C(=O)c2cc(NC(=O)NC(C)C)ccc2OC[C@H](C)N(Cc2ccc(-c3ccccn3)cc2)C[C@@H]1C | 142.1* | x | x | -7.5 | x
C(=C\c1ccccc1)/CSc1ccccn1 | x | 1.8 | 54.4* | x | 108.5*
O=C(COc1ccc(Cl)cc1Cl)Nc1ccc(C(=O)Nc2ccccc2C(=O)O)cc1 | 0.7 | 4.0 | 2.0 | -1.0 | 16.2
SMILES | esBAF inh | FXN GAA850 act | Wnt bcat act | Statin myotox sup | MITF TRPM1 HTS
Cc1cc(N2CCN(C(=O)c3ccco3)CC2)n2ncc(-c3ccccc3)c2n1 | 49.8* | 3.8 | -0.4 | -16.4 | x
O=C(c1ccccc1)N1CCN(c2nc3ccc([N+](=O)[O-])cc3s2)CC1 | x | -0.6 | -0.9 | x | -3.5
FC(F)Oc1ccc(NC(=S)NC2CCSc3ccccc32)cc1 (stereo not given) | 4.6 | -1.3 | 1.3 | -11.2 | 3.0
O=C(c1ccc(C(=O)N2CCOCC2)s1)N1CCOCC1 | 4.0 | -1.8 | 0.2 | 8.8 | 13.6
O=C(NCC[C@@H]1CC[C@@H](NC(=O)c2cccnc2)[C@@H](CO)O1)Nc1ccc(Cl)cc1 | 4.1 | x | x | -7.4 | x
COCCn1c(C)cc(C(=O)CSc2ccc3ccccc3n2)c1C | 8.3 | 0.2 | x | 19.3 | 87.0*
COc1cc2c(cc1OC)-c1cc(Nc3ccc(C)cc3)nc(=O)n1CC2 | 7.2 | 6.3 | -3.7 | -4.3 | 12.7
O=C(Nc1nc(-c2ccccc2)ns1)c1ccncc1 | x | -0.7 | u | x | 12.8
CN(C)CCCNC(=O)[C@H]1[C@H](CO)[C@H]2Cn3c(cccc3=O)[C@@H]1N2CC1CC1 | -1.3 | x | x | 8.7 | x
Cc1noc(C)c1S(=O)(=O)Nc1cccc2c1O[C@H](CN(C)Cc1ccc3c(c1)OCO3)[C@H](C)CN([C@H](C)CO)C2=O | -3.4 | x | x | 27.4 | x
CC(=O)N1CCN(c2nnnn2-c2ccccc2)CC1 | -4.1 | -1.7 | x | 126.3* | -5.3
CC1CCc2sc(C(=O)N3CCC(C(N)=O)CC3)cc2C1 (stereo not given) | 34.4 | 0.5 | 36.4* | -0.2 | x
Cn1cccc1C(=O)OCC(=O)c1c[nH]c2ccccc12 | x | 3.4 | -2.3 | x | 112.3*
C[C@H]1CN([C@@H](C)CO)C(=O)c2cc(C#CCN(C)C)cnc2O[C@H]1CN(C)Cc1cccc(F)c1 | -0.9 | x | x | 6.6 | x
Cc1ccccc1C(=O)NCc1nnc(SCC(=O)N2CCN(c3ccccc3)CC2)n1C | -4.1 | -1.4 | -0.5 | 100.8* | -1.9
COCCCC1CCN(C(=O)c2cc(COc3cc(C)ccc3C)on2)CC1 | 104.3* | 3.2 | 29.4 | 2.0 | u
CCCNC(=O)Nc1ccc2c(c1)C(=O)N(C)C[C@H](OC)[C@@H](C)CN(Cc1ccc(-c3ccccn3)cc1)[C@H](C)CO2 | 42.0* | x | x | 8.6 | x
CSc1nccc(N/N=C/c2ccccc2)n1 | 52.2 | 4.9 | 37.1* | -4.8 | 97.0*
COC(=O)C[C@@H]1CC[C@H]2[C@H](COc3ccc(NS(C)(=O)=O)cc3C(=O)N2C)O1 | -1.1 | x | x | 24.7 | x
O=C(C=Cc1ccc2c(c1)OCO2)C=Cc1ccc2c(c1)OCO2 | x | -2.3 | -0.4 | x | x
O=C(NC(=S)Nc1nc2ccccc2s1)c1ccco1 | x | 5.0 | 52.6* | x | -0.4
CC(=O)Nc1ccc2nc(-c3ccccn3)[nH]c2c1 | 32.6 | 3.2 | 36.5* | -23.4 | 44.0
Cc1nc2nc(-c3cccs3)[nH]c2cc1Br | 27.1 | 2.7 | 65.7* | 8.9 | x
COc1ccc(OCC(=O)Nc2nc3ccccc3[nH]2)cc1 | 48.9* | 1.5 | x | 74.4* | 54.9
COc1cc(NC(=O)c2ccc(N)nc2)cc(C(=O)Nc2cccc(C(F)(F)F)c2)c1 | 45.2*! | 0.3 | -1.6 | -16.1 | 34.6
COc1ccc(NC(=O)COc2ccccc2)c(OC)c1 | 50.7* | 1.8 | -3.2 | 98.1* | 63.3
Cc1ccc(C(=O)NNC(=S)NC(=O)c2ccccc2)cc1 | x | 0.7 | -0.4 | x | 14.9
CCOc1c2ccc(C(=O)NCCc3cccs3)cc2nn1CC | 45.1* | 2.2 | 31.9* | -22.5 | 62.9
